Test results reported in the supplement of paper PMC6555819.

Assays:
Assay in all cases: PBM binding z-score (relative to random genomic background probes); higher = stronger binding; sequences stand for … in GC…GCGATTGACAGCGTAGAATGAAGG
[1] = tested on: FXR:RXRa (NR concentration 270 nM, RXRa partner concentration 90 nM)
Outline: (§1)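 Binding z-scores were set against random background probes. The data came from custom Agilent 4×180K protein-binding microarrays carrying double-stranded probes with 34-nt variable regions, incubated 1 h with ligand-free nuclear receptor dimers. Partner-specific antibodies detected binding, and scanned fluorescence was regression-normalized.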

[2] = tested on: LXRa:RXRa (NR concentration 270 nM, RXRa partner concentration 90 nM)
Outline: as §1

[3] = tested on: LXRa homodimer (NR concentration 270 nM)
Outline: as §1

[4] = tested on: LXRb homodimer (NR concentration 270 nM)
Outline: as §1

[5] = tested on: PPARa:RXRa (NR concentration 270 nM, RXRa partner concentration 90 nM)
Outline: as §1

[6] = tested on: PPARg:RXRa (NR concentration 180 nM, RXRa partner concentration 90 nM)
Outline: as §1

[7] = tested on: PPARg:RXRa 270nM:90nM, anti-RXR (NR concentration 270 nM, RXRa partner concentration 90 nM)
Outline: as §1

[8] = tested on: PPARg:RXRa 30nM:10nM, anti-RXR (NR concentration 30 nM, RXRa partner concentration 10 nM)
Outline: as §1

[9] = tested on: PPARg:RXRa 90nM:30nM, anti-RXR (NR concentration 90 nM, RXRa partner concentration 30 nM)
Outline: as §1

Row | Sequence | PBM binding z-score [1] | PBM binding z-score [2] | PBM binding z-score [3] | PBM binding z-score [4] | PBM binding z-score [5] | PBM binding z-score [6] | PBM binding z-score [7] | PBM binding z-score [8] | PBM binding z-score [9]
1 | CGTCAAAGTTCAAGGTAATGTAACAGAAAGCAGC | 5.9 | 5.34 | 2.54 | 1 | 4.74 | 4.21 | 5.13 | 2.14 | 3.68
2 | AGAATGAGGTTAGCAAAGATCAGGGAAACGCTTG | 0.688 | 1.07 | -0.0125 | -0.163 | 1.79 | 1.02 | 0.909 | 0.0816 | 0.6
3 | CCTAGTTGGTCAGGAAGTCACACACCGGATATGA | 0.197 | 0.331 | 0.553 | 0.257 | 0.239 | 0.696 | 0.592 | 0.308 | 0.322
4 | CCTTACGGGTCAAGGTTATACCACGGGTGGTACG | 5.46 | 3.7 | 0.309 | 0.0291 | 4.99 | 4.6 | 4.47 | 1.63 | 3.83
5 | GTACCAAGGTGAATAGGTCGTTGATGAGTAGGCG | 0.835 | 0.771 | -0.075 | -0.364 | 2.08 | 1.61 | 1.8 | 0.486 | 1.17
6 | ATCGAAAGGTCGTGAGGTGAGTACACAGAAAGGC | 4.79 | 4.23 | 0.197 | 0.501 | 5.02 | 3.98 | 4.57 | 1.74 | 3.26
7 | CCTAGTTGGTCAAGGTCACGCACGCTATAGGTAC | 4.95 | 4.55 | 2.22 | 0.524 | 4.31 | 3.69 | 4.15 | 1.96 | 3
8 | TCTACTTGGTCACGGAGGTCACACACGACGGGTA | 3.59 | 3.73 | 3.08 | 1.3 | 3.99 | 3.67 | 4.1 | 3.72 | 3.83
9 | CCTACTGGGCCAAGGTCATTGACCAGTCAAAGCA | 3.77 | 4.03 | 1.67 | -0.702 | 4.03 | 4.3 | 4.66 | 2.17 | 4.38
10 | TCTAGTTGGTCAAAGGTCAAACACTCGAAATGCG | 6.51 | 6.59 | 5.24 | 2.77 | 6.82 | 11.2 | 10.3 | 9.94 | 11
11 | CACACTAGGTCAAAGGTCAAAGTCGAGCCAACCA | 8.41 | 7.68 | 6.65 | 3.73 | 7.75 | 13.9 | 11.2 | 14 | 14
12 | CCTAGTTGGTCAAGGTCCCACACGCTATAGGTAC | 0.27 | 0.395 | 0.55 | -0.02 | 0.398 | 0.782 | 0.497 | -0.0168 | 0.409
13 | CCTAGTGGGTCAGGAGGTCACACACCGGATATGA | 4.27 | 4.06 | 1.62 | 0.0765 | 5.31 | 7.91 | 6.77 | 4.29 | 6.31
14 | CATAGTTGGTCAAGGTCACACACGCTATAGGTAC | 4.26 | 4.07 | 1.83 | 1.1 | 4.12 | 3.78 | 3.92 | 1.88 | 3.28
15 | GATACAGGGTCAAGGCCAGAGTACGCGTATTGAT | 6.67 | 4.16 | 0.173 | -0.282 | 5.44 | 5.85 | 5.43 | 2.04 | 4.11
